Set-up in all cases: scale not given: direction of the effect not stated beside the values
The target in assay [1] is Protein translocase subunit SecA (Escherichia coli (strain K12)) (UniProt P10408). Kind of assay: Assay to Identify E. coli SecA ATPase Inhibitors. The format is functional. The following applies: 30 µM.
The target in assay [2] is T1, Ubiquitin-activating enzyme e1, putative (Leishmania donovani (strain BPK282A1)) (UniProt E9BSI1).
T1 sequence (whole entry): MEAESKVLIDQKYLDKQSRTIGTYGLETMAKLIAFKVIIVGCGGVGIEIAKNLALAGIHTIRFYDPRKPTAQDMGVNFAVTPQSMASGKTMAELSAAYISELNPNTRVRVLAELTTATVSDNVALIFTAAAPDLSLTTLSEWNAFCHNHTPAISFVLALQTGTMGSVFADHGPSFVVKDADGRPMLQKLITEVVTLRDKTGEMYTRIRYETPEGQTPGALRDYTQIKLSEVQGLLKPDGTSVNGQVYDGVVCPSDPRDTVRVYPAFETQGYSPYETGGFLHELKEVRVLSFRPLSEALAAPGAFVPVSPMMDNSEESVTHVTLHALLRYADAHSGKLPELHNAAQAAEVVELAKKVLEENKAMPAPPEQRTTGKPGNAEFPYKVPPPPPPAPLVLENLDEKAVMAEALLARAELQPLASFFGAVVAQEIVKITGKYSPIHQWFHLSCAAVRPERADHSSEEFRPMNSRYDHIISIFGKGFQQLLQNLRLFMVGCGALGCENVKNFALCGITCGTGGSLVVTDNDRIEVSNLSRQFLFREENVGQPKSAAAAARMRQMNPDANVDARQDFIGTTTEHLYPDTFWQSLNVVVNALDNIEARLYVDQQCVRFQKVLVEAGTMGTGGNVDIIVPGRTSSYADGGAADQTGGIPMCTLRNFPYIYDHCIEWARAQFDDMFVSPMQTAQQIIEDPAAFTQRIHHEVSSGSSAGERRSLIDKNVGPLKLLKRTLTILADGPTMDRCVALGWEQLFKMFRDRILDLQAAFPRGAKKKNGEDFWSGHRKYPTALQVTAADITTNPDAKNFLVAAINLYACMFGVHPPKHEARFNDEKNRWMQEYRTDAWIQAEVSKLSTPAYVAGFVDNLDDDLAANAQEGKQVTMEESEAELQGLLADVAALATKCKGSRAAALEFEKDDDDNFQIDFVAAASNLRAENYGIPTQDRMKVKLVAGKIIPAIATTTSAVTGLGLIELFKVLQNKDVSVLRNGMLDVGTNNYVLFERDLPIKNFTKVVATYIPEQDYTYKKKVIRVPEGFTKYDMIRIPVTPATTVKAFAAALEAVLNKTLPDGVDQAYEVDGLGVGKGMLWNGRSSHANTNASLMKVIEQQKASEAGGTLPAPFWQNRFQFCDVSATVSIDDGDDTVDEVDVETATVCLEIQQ
Kind of assay: Leishmania donovani Ubiquitin Activating Enzyme (LdE1). As to conditions: 30 µM. The format is functional.

For assay [3], the target named is Sialic acid-binding Ig-like lectin 9 (Homo sapiens) (UniProt Q9Y336). Kind of assay: Hs-Siglec9 ALPHAscreen SOP 20170721. As to conditions: 10 µM. A general note: Bead proximity is the source of the signal in Alpha formats.
In another assay the test system is Trypanosoma cruzi. Kind of assay: Trypanosoma cruzi phosphomannomutase and mannose-1-phosphate guanylyltransferase assay. The format is functional. The following applies: 10 µM.
The target of assay [4] is T2, Arginase-2, mitochondrial (Homo sapiens) (UniProt P78540).
T2 sequence (whole entry): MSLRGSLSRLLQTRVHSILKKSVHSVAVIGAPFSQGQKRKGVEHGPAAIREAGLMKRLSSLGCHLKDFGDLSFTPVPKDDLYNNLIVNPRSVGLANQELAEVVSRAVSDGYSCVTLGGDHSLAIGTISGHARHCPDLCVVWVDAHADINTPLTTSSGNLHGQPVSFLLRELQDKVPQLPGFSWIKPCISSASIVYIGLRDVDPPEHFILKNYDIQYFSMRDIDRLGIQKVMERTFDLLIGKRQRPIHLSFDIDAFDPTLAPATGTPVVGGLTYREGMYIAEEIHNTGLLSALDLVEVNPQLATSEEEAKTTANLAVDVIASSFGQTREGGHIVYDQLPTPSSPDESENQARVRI
Kind of assay: in vitro enzyme assay to detect the production of urea directly proportional to the activity of Arginase II. Also: in the data most compounds retested in dose-response had high values. The format is functional. As to conditions: 33.3 µM.

The target in assay [5] is T3, Proteasome subunit beta (Trypanosoma cruzi) (UniProt O96673).
T3 sequence (whole entry): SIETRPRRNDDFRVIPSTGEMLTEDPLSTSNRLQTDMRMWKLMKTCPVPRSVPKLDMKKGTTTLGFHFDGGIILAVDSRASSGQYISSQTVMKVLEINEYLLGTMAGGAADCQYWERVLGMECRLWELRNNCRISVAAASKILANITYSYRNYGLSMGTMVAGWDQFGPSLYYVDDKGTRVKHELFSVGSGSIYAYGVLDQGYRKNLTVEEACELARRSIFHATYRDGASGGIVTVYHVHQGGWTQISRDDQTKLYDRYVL
Kind of assay: Trypanosoma cruzi proteasome chymotrypsin-like activity (TcProtChymo) assay. Also: in the data most compounds retested in dose-response had high values. The format is functional. As to conditions: 9.37 µM.

The species named for another assay is Homo sapiens. In words: To identify inhibition of the IFN signalling (Jak-Stat) pathway via expression of an eGFP reporter gene under the control of an IFN-stimulated response element (ISRE) containing MxA promoter. The format is functional. The following applies: 30 µM. For orientation: In a reporter assay the amount or activity of a reporter protein is the signal.

The target of assay [6] is T4, Tyrosyl-tRNA synthetase, putative (Trypanosoma cruzi (strain CL Brener)) (UniProt Q4DSP6).
T4 sequence (whole entry): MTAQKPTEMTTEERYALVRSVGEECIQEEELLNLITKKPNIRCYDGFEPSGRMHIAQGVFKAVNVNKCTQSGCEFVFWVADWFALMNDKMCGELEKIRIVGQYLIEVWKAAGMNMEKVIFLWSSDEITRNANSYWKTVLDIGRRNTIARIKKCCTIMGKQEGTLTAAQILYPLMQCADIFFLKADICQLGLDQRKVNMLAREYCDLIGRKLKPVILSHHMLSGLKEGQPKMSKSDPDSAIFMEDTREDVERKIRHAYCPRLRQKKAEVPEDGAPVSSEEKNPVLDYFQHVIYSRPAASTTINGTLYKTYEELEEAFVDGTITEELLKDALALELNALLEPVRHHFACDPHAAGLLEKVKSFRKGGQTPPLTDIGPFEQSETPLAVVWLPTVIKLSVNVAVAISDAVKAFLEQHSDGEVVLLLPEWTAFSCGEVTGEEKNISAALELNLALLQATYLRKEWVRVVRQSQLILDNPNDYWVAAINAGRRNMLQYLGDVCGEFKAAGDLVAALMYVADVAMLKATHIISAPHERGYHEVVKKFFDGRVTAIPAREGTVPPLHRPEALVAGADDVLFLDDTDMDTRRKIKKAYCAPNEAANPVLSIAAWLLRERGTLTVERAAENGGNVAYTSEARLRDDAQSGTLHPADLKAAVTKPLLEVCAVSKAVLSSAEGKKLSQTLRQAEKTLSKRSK
Kind of assay: Trypanosoma cruzi tyrosyl tRNA synthetase (TcYRS) _High Tyrosine SOP. Also: in the data most compounds retested in dose-response had high values. The format is functional. The following applies: 30 µM.

Assay [7] concerns the target T4, Tyrosyl-tRNA synthetase, putative (Trypanosoma cruzi (strain CL Brener)). In words: Trypanosoma cruzi tyrosyl tRNA synthetase (TcYRS) SOP. The format is functional. The following applies: 30 µM.
Assay [8] concerns the target Chromo domain-containing protein 1 (Saccharomyces cerevisiae (strain ATCC 204508 / S288c) (Baker's yeast)) (UniProt P32657). In words: ScCHD-1 Enzyme Inhibition Assay. Also: in the data most compounds retested in dose-response had high values. The format is functional. As to conditions: 30 µM.
The target in assay [9] is AMP-activated protein kinase, AMPK (Homo sapiens) (UniProt P54646+O43741+P54619+Q9UGJ0+Q9Y478+Q13131+Q9UGI9). Kind of assay: AMP-dependent Kinase enzyme assay. An in vitro enzyme assay that detects ADP turnover that is directly proportional to AMPK activity. This uses naive AMPK that is activated during the assay with MK-8722. The format is functional. As to conditions: 30 µM.

For some of these results: Results with a measured potency or affinity are listed apart.

The results in this text go back to ChEMBL document CHEMBL3988442, “University of Dundee, Small-Polar-MMV Screening Library” (2021).

Sequence of Chromo domain-containing protein 1 (Saccharomyces cerevisiae (strain ATCC 204508 / S288c) (Baker's yeast)) (P32657 whole entry, the tested form may be a part): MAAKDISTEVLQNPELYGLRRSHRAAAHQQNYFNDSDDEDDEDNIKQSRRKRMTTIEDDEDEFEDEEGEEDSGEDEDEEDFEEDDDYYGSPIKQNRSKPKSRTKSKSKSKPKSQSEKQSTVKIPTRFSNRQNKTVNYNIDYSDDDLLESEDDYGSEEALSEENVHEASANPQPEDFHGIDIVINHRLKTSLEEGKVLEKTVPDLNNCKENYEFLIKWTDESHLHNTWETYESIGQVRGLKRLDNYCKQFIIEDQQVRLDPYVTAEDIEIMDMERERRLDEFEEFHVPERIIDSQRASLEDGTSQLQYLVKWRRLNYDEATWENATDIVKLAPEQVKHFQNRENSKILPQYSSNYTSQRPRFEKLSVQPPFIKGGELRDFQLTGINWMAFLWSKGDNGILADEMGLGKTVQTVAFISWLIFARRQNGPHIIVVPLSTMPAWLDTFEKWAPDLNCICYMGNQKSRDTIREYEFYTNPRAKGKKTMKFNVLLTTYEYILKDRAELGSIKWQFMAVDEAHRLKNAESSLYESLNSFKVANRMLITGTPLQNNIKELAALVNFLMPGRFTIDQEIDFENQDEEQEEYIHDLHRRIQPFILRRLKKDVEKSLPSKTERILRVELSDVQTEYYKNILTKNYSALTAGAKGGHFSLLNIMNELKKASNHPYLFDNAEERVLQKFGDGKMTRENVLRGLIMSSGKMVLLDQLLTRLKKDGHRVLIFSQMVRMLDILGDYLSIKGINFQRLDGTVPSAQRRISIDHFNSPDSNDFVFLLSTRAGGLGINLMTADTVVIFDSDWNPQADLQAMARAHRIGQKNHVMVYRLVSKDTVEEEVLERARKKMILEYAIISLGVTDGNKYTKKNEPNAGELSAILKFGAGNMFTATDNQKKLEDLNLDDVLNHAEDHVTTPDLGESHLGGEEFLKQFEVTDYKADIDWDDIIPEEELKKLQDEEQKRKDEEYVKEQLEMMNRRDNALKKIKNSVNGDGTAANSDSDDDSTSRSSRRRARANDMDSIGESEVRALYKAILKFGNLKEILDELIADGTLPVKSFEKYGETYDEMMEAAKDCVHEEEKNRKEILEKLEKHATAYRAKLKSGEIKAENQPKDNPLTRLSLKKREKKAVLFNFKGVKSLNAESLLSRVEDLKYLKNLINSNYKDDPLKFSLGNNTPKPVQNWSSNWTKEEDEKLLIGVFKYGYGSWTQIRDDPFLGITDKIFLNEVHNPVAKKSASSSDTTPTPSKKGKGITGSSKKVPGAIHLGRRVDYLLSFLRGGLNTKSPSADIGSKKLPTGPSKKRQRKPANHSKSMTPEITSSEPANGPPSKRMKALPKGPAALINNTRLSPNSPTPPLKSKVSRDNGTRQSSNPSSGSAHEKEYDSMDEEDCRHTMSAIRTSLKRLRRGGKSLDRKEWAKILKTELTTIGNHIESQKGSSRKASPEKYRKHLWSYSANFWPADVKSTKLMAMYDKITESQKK
Sequence of Protein translocase subunit SecA (Escherichia coli (strain K12)) (P10408 whole entry): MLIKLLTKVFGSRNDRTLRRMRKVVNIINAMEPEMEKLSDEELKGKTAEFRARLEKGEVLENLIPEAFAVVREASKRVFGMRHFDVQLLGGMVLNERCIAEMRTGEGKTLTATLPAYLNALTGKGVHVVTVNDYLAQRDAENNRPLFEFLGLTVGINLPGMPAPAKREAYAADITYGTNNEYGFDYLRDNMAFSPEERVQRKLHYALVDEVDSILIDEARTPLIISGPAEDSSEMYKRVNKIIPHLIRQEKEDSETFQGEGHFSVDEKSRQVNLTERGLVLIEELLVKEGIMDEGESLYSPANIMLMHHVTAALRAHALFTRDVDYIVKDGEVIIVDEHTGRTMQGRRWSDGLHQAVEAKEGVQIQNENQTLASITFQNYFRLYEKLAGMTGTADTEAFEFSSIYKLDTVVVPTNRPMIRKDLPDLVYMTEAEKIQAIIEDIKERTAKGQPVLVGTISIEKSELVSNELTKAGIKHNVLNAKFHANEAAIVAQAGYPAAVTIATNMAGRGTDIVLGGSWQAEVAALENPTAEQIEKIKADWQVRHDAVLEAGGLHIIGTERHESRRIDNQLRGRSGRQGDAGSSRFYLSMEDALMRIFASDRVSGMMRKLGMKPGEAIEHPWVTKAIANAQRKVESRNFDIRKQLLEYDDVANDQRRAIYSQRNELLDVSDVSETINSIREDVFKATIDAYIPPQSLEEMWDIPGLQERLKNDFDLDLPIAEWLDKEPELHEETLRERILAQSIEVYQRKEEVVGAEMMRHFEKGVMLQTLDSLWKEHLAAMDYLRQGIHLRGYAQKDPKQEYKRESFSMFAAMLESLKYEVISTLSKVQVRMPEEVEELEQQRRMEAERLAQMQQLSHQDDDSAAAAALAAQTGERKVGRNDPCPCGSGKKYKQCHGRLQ
Sequence of Sialic acid-binding Ig-like lectin 9 (Homo sapiens) (Q9Y336 whole entry): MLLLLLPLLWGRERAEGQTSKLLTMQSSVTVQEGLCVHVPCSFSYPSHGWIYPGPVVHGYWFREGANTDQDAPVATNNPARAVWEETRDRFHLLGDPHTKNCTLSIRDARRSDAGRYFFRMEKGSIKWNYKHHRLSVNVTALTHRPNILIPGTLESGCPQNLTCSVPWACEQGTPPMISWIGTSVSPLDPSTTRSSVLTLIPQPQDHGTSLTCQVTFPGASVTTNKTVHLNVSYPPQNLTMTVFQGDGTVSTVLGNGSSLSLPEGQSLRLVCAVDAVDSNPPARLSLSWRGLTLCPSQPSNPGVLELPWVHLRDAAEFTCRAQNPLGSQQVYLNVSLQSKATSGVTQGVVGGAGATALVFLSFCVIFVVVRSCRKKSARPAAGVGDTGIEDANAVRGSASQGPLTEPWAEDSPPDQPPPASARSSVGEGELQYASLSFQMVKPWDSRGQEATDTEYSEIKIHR

Take `Cc1occc1C(=O)N1CC[C@@H](N2CCOCC2)[C@@H]1Cc1ccccc1`: the Percent Effect in assay [1] is -6.37%; in assay [2], 11.7%; in assay [3], 1.96%; in the assay with Trypanosoma cruzi it was 0.876%; in assay [4], -2.83%; in assay [5], 7.33%. Also, the Percent Effect was 0.411% in the assay listed under Homo sapiens, 8.95% in [6], 15.4% in [7] and -4.72% in [8].

On to `O=S(=O)(NCCCn1cncn1)c1ccc2c(c1)OCCO2`, for which, in assay [9], the Percent Effect worked out at 8.28%.

Take `Cc1nccn1-c1cccc(C2CCCN2S(=O)(=O)c2cn(C)cn2)n1` (configuration not stated): the Percent Effect in assay [1] was -6.36%; in assay [2], 1.33%; in assay [3], -0.612%; in the assay with Trypanosoma cruzi, -3.94%; in assay [4] it was -0.885%; in assay [5], -0.493%. In addition, the Percent Effect in the assay listed under Homo sapiens is 22.4%; in assay [6], 0%; in [7], -2.5%; in assay [8], -23.4%.

As for `Cc1noc(CN(C)c2ccccc2)n1`, the Percent Effect in [9] worked out at 5.44%.

Consider `O=C(c1ccco1)N1CCC2(CCC(=O)N2Cc2cccc(F)c2)CC1`, for which the Percent Effect in assay [1] was -1.47%; in [2], 14.3%; in assay [3], 3%; in the assay with Trypanosoma cruzi it was -1.31%; in assay [4], 0%; in [5], 6.09%. Also, the Percent Effect in the assay listed under Homo sapiens is -5.56%; in [6], 5.8%; in assay [7] it was 10%; in assay [8], -5.07%.

`CN(C)S(=O)(=O)N1CC[C@]2(C[C@H](Oc3ncccc3F)CO2)C1`: the Percent Effect is -1.29% in assay [1]; 1.3% in assay [2]; 10.8% in [3]; 0.0974% in the assay with Trypanosoma cruzi; 0% in assay [4]; 1.15% in [5]. The Percent Effect is -1.45% in the assay filed under Homo sapiens, 4.74% in assay [6], 5.13% in assay [7] and 14.3% in [8].

For `CC(C)Oc1ncccc1CNC(=O)c1ccco1`, the Percent Effect in [1] is -4.42%; in [2] it was 16%; in [3], 0.422%; with Trypanosoma cruzi, 0.402%; in [4], 5.32%; in assay [5], 13.5%. For the same molecule, the Percent Effect is 7.02% in the assay filed under Homo sapiens, 5.79% in [6], 17.9% in assay [7] and -8.28% in assay [8].

For the molecule `Cc1cnn(C2CCCN(C(=O)c3sccc3-n3cnnn3)C2)c1` (configuration not stated), the Percent Effect was -2% in assay [1]; 7.69% in assay [2]; -3.12% in assay [3]; -5.54% in the assay on Trypanosoma cruzi; 2.46% in [4]; 7.93% in [5]. The Percent Effect came out at 33.8% in the assay filed under Homo sapiens, 5.26% in [6], 10.8% in assay [7] and 3.04% in [8].

`COC(CNC(=O)c1ccc[nH]1)c1cccc(Cl)c1` (configuration not stated): in [9], the Percent Effect was found to be 1.53%.

Consider `FC(F)(F)c1ccnc(N2CCCN(Cc3ccccn3)CC2)n1`, for which the Percent Effect in [9] was -1.31%.

Consider `Cc1ccc(-c2cn(C3CCN(C(=O)[C@H]4CCCO4)CC3)nn2)cc1`, for which the Percent Effect in assay [9] was -0.746%.

For `CCn1c(C2CCNCC2)nn(CCn2cncn2)c1=O`, in [9], the Percent Effect was determined as 3.82%.

Regarding `COc1ncc(NCc2ccc(F)cc2)cc1C(N)=O`, the Percent Effect in assay [9] is 5.39%.
